Assay outcomes (PubChem)
In the library only some 2.6% were active in any assay of this set; here they are far more common.
Cruzain noTriton: qHTS Assay for Promiscuous and Specific Inhibitors of Cruzain (without detergent) | Cruzipain (Trypanosoma cruzi), P25779 | purified cruzain, Z-FR-AMC fluorescence, no detergent | Potency, µM, inactives show max response, negative = inhibition, hits mostly inhibitors | actives 2.3% (n = 200,000) | AID 1476, 2009;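 further: plate controls were enzyme without inhibitor for no effect and buffer without enzyme for full effect; nearly all actives have a fitted effect of over 40% in size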
Target sequence (P25779 123-467 limits assumed): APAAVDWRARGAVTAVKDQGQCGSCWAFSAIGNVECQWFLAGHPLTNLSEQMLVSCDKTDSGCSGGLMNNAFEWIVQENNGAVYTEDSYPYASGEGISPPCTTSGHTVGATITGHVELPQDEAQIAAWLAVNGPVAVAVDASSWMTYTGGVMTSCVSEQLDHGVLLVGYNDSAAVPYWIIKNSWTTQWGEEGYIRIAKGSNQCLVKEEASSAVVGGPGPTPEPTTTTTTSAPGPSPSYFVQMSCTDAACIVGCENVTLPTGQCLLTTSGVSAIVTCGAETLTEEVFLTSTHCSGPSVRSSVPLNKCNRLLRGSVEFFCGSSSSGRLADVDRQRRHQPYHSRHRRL
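Detergent-free condition (0.00005% Triton X-100) in acetate buffer pH 5.5 with DTT. 1.5 nM enzyme and compound were pre-mixed 15 min, then 2 uM Z-FR-AMC substrate added; reaction progress from fluorescence change between first and third reads (60 s).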
Cruzain Triton: qHTS Assay for Promiscuous and Specific Inhibitors of Cruzain (with detergent) | Cruzipain (Trypanosoma cruzi), P25779 | purified cruzain, Z-FR-AMC fluorescence, 0.01% Triton | Potency, µM, for inactives: max response, negative = inhibition, hits mostly inhibitors | actives 0.43% (n = 200,000) | AID 1478, 2009;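 further: plate controls were neutral wells for no effect and buffer without enzyme for full effect; nearly all actives have a fitted effect of over 40% in size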
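Detergent-containing run (0.01% Triton X-100) in acetate buffer pH 5.5 with 5 mM DTT: enzyme at 1.5 nM final, 15 min compound preincubation at room temperature, then 2 uM Z-FR-AMC substrate. Activity taken as 60 s fluorescence increase at 360/450 nm.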
Numbers without * were called inactive; ? = inconclusive. The call rests on the fitted dose curve; in most records, active means well fitted curve in the direction sought with a large enough effect; inconclusive means small, poorly fitted or top-dose-only effect, or another doubt; inactive means no such curve, though single readings can be large; an effect the other way counts as inactive or inconclusive. Potency means the concentration at half of the fitted maximal effect.

SMILES | Cruzain noTriton | Cruzain Triton
CCc1cccc(NC(=O)c2nc(-c3ccncc3)no2)c1 | 18.9% | -0.2%
O=C(CCS(=O)(=O)c1nc(-c2ccc3c(c2)OCO3)cc(C(F)(F)F)n1)Nc1ccccc1C(F)(F)F | ? | -28.8%
COc1ccc(-c2nnc(-c3ccc(N)cc3)o2)cc1 | -17.3% | -4.6%
COC(=O)c1c(C)oc2ccc(N(C(=O)Oc3ccccc3)S(=O)(=O)c3ccc(Cl)c([N+](=O)[O-])c3)cc12 | 7.94µM* | -2.9%
O=C(CSc1ncccc1C(=O)Oc1ccccc1Cl)Nc1ccc(C(F)(F)F)cc1Cl | -7.2% | -1.3%
Cc1cc(-c2ccc(S(=O)(=O)Nc3ccc(Cl)cc3C)cc2)on1 | -10.3% | -12.1%
COCCOc1cc(NC(=O)c2sccc2Oc2ccc([N+](=O)[O-])cc2F)c(Cl)cc1Cl | 15.8µM* | 1.0%
CCn1c2ccccc2c2cc(NC(=O)C(C)Oc3ccccc3)ccc21 (stereo unspecified) | ? | -0.3%
Cc1ccc(C(=O)N2CCN(c3ccc(Cl)cc3)CC2)cc1 | -7.3% | 1.1%
CCOC(=O)NC(=O)/C(C#N)=N\Nc1ccc(Cl)cc1 | 5.01µM* | -2.0%
COc1ccc(CNc2ncnc3c2c(-c2ccccc2)cn3-c2ccccc2)cc1 | 6.4% | 1.1%
Nc1ccc(-c2nc3ccccc3[nH]2)cc1 | -29.7% | -2.7%
O=C(Nc1ccc(C(=O)N2CCN(c3ccc(Cl)cc3)CC2)cc1)c1nsc2ccccc12 | -9.6% | -2.0%
Cc1ccccc1OCc1nnc(SCC(=O)Nc2ccc3c(c2)OCO3)n1C | 5.3% | -2.7%
CCOC(=O)Nc1ccc2c(CN3C(=O)NC4(CCCC4)C3=O)cc(=O)oc2c1 | -8.5% | -22.7%
Cc1cc(C)c2oc(-c3ccc(NC(=O)c4cc(Br)ccc4Cl)cc3)nc2c1 | 2.51µM* | -1.3%
CCOC(=O)c1ccccc1NS(=O)(=O)c1ccc(N2CCCCS2(=O)=O)cc1 | ? | -6.3%
CC(C)CN(C#N)c1nc(N2CCOCC2)nc(N2CCOCC2)n1 | 19.3% | 2.5%
CCOc1ccccc1NC(=O)c1ccc2c(Cl)c3c(nc2c1)CCC3 | -4.8% | -1.0%
COc1ccccc1CNc1ncnc2c1c(-c1ccccc1)cn2-c1ccc(Br)cc1 | 7.94µM* | -0.5%
CC(C)(C)OC(=O)N1CCC(c2c(C(=O)NCCCN3CCc4ccccc4C3)cnn2-c2ccccc2)CC1 | -4.9% | -0.2%
CC(C)Sc1nnc([C@@H](N)Cc2c[nH]c3ccccc23)o1 | 6.9% | -2.0%
COc1ccc2c(c1)C(c1cc(OC)c(OC)c(OC)c1)CC(=O)O2 (stereo unspecified) | 3.7% | 0.5%
CCOc1ccc(C(=O)N2CC(=O)Nc3ccc(F)cc3C2c2ccc(F)cc2)cc1 (stereo unspecified) | 4.0% | -4.6%
COc1ccc(C(=O)c2c(N)c(-c3nc(-c4ccc(OC)cc4)cs3)c3ccccn23)cc1 | ? | -2.4%
SMILES | Cruzain noTriton | Cruzain Triton
CC(=O)c1ccc(NC(=O)c2cc3sccc3n2Cc2ccc(Cl)cc2)cc1 | ? | -3.7%
CC(=O)c1cc(-c2ccc(F)cc2)n(CC(=O)NC2CCCCCC2)c1C | -1.5% | 1.0%
CC(=O)c1sc(N/N=C\c2cccc(Br)c2)nc1C | 0.199µM* | 12.6µM*
Cc1ccc(NC(=O)Nc2nnc(CSCCOc3ccc(Cl)cc3)s2)cc1 | 7.94µM* | 0.0%
N#Cc1ccc(-c2csc(NNC(=O)c3ccccc3)n2)cc1 | ? | 0.9%
CC(C)c1ccc2[nH]c(O)c(N=NC(=O)c3cccc(S(=O)(=O)N4CCCCC4)c3)c2c1 | 25.1µM* | -6.8%
COc1ccc(NC(=O)Cn2c(=O)n(Cc3ccco3)c(=O)c3sc4ccccc4c32)cc1Cl | 25.1µM* | -13.3%
O=C(CSCc1nc2cccnc2n1C1CCCCC1)NCc1cccc(Br)c1 | 4.5% | -6.6%
Cc1ccc(CSc2ccc3nnc(CCNS(=O)(=O)c4ccc(C)cc4)n3n2)cc1 | ? | -7.0%
O=[N+]([O-])c1ccccc1N/N=C\c1ccccc1Cl | 20µM* | -2.5%
Cc1nc(Nc2ccc(Cl)cc2Cl)sc1C(=O)Nc1ccccc1 | -7.7% | -5.4%
CC(=O)c1cccc(NC(=O)C(Cc2ccccc2)NS(=O)(=O)c2ccc(Br)s2)c1 (stereo unspecified) | 19.5% | -0.4%
COc1ccc(C(=O)Nc2ccc3c(c2)Cc2ccccc2-3)cc1 | 10µM* | 5.6%
N#CC1=C(N)Oc2n[nH]c(-c3cccs3)c2C1c1ccoc1 (stereo unspecified) | -6.9% | -3.8%
COc1cccc(/C=N/NC(N)=S)c1OCc1cccc(Cl)c1 | 5.01µM* | -23.9%
COCCNC(=O)CSc1nc2cc3c(cc2c(=O)n1Cc1ccc(C(=O)NCCc2ccc(OC)c(OC)c2)cc1)OCO3 | 2.2% | 0.6%
CCOc1ccc(NS(=O)(=O)c2c(C)nc3sc(C)c(C)n3c2=O)cc1 | -10.2% | -3.5%
CCOC(=O)Cc1csc(NC(=O)COc2ccc(N(C)S(=O)(=O)c3ccc(C)cc3)cc2)n1 | -7.0% | -5.4%
Clc1cccc(Cl)c1/C=N\Nc1nccs1 | ? | -2.3%
Cc1cc(C)c(-c2csc(Cc3nc(-c4cc5ccccc5oc4=O)cs3)n2)cc1C | 10µM* | -1.8%
COc1ccc2[nH]c(=O)c(CN(C3CCCCC3)C(c3nnnn3Cc3ccco3)C(C)C)cc2c1 (stereo unspecified) | ? | -23.6%
CC(/C=N/NC(=O)c1cc(-c2ccccc2)nc2ccccc12)=C\c1ccco1 | ? | -9.4%
CCOC(=O)c1cc(C)n(CC2CCC(C(=O)Nc3ccc(C(C)=O)cc3)CC2)c1C (stereo unspecified) | ? | -8.0%
CCCN1Cc2cccc(C(=O)Nc3ccccc3F)c2C1=O | -7.4% | -3.4%
O=C(COc1ccc(/C=N/NC(=O)c2cc3ccccc3o2)cc1Br)Nc1ccccc1 | 10µM* | 25.1µM*
SMILES | Cruzain noTriton | Cruzain Triton
COc1ccc(C(C(=O)NC2CCCC2)N(C(=O)c2snc(-c3ccc(F)cc3)c2N)c2cccc(F)c2)cc1 (stereo unspecified) | 10µM* | -0.7%
COc1ccc(Cl)cc1NC(=O)Cc1coc2c(C)c(C)ccc12 | -29.1% | -11.5%
CCCc1nn2c(=O)cc(COC(=O)c3cccc(NC(=O)COc4ccccc4C)c3)nc2s1 | -14.7% | 2.2%
Cc1ccc(C(=O)NCC(c2ccco2)S(=O)(=O)c2ccccc2)cc1C (stereo unspecified) | -7.0% | 1.1%
COc1ccc(C2=CC(c3cccc(C)c3)n3nnnc3N2)cc1 (stereo unspecified) | 0.7% | -5.7%
CCOc1ccc(CCNC(=O)CCSCc2ccc(Cl)cc2)cc1OCC | -6.3% | 0.8%
CCOc1ccc(C2C(C(=O)Nc3ccccc3OC)=C(C)Nc3c(C(=O)Nc4cccc(C)c4)cnn32)cc1 (stereo unspecified) | ? | -7.7%
COc1ccc(C)cc1NC(=O)C(OC(=O)CNC(=O)c1ccc(Oc2ccccc2)cc1)c1ccccc1 (stereo unspecified) | ? | -19.0%
COc1cc(/C=N/NC(N)=S)ccc1OC(=O)c1ccc(C)cc1 | 2.51µM* | 4.47µM*
CCCCc1c(O)nc(SCC(=O)Nc2ccc3c(c2)CCC3)[nH]c1=O | 20µM* | -17.4%
COc1cccc(Cn2c(=O)n(-c3ccc(Br)cc3F)c(=O)c3sc4ccccc4c32)c1 | 12.6µM* | -4.8%
Cc1ccc(-c2nc3cc(NC(=O)c4cc(Br)ccc4Cl)ccc3o2)cc1 | -26.3% | -0.7%
Cc1cc(C(=O)NCC(=O)OCC(=O)Nc2ccc(OC(F)F)cc2)ccc1[N+](=O)[O-] | 10µM* | 11.2µM*
C=CCn1c(SCC(=O)N2CC(=O)Nc3ccccc32)nc2scc(-c3cccs3)c2c1=O | 10µM* | -1.7%
